Reference: PubChem BioAssay (EPA / NIEHS)
Activity calls are given as the source filed them. Rule for the calls: active = hit-call score of the fitted dose curve at least 0.9, where 1 is the maximum; inactive = score below 0.9.

Assays:
[1] = read-out: catalase (CAT), CAT (gene 847); assay: LTEA_HepaRG_CAT: Life Technologies and Expression Analysis (LTEA) Assay for catalase (CAT) using HepaRG (AID 2283452); details: mRNA level, 48 h; actives raise or lower the signal;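 for AC50: TaqMan qRT-PCR signal normalized to ACTB GAPDH and POLR2A housekeeping genes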
Procedure, shortened: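 Differentiated HepaRG cells in serum-free induction medium were dosed 48 h in duplicate, eight half-log concentrations from 100 uM in 0.5% DMSO. Transcript measured by TaqMan qRT-PCR, normalised to ACTB/GAPDH/POLR2A, fitted bidirectionally against DMSO.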

[2] = read-out: flavin-containing dimethylaniline monooxygenases 3 (FMO3), FMO3 (gene 2328); assay: LTEA_HepaRG_FMO3: Life Technologies and Expression Analysis (LTEA) Assay for flavin-containing dimethylaniline monooxygenases 3 (FMO3) using HepaRG (AID 2283453); details: mRNA level, 48 h; actives raise or lower the signal;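 for AC50: FMO3 transcript by TaqMan qRT-PCR normalized to ACTB GAPDH and POLR2A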
Procedure, shortened: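 Eight-point concentration-response in serum-free HepaRG cultures (top 100 uM, 0.5% DMSO, 48 h). Read-out: FMO3 mRNA level normalized to three endogenous control genes, fitted bidirectionally versus vehicle.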

[3] = read-out: Cytochrome P450 (CYP1A1), CYP1A1 (gene 1543); assay: LTEA_HepaRG_CYP1A1: Life Technologies and Expression Analysis (LTEA) Assay for Cytochrome P450 (CYP1A1) using HepaRG (AID 2283454); details: mRNA level, 48 h; actives raise or lower the signal
Procedure, shortened: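 Induction of CYP1A1 mRNA in a human hepatic cell line was measured 48 h after dosing, with 1 mM phenobarbital as induction positive control and 0.5% DMSO vehicle as baseline for bidirectional curve fitting.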

[4] = read-out: CFLAR gene, CFLAR (gene 8837); assay: LTEA_HepaRG_CFLAR: Life Technologies and Expression Analysis (LTEA) Assay for CFLAR gene using HepaRG (AID 2283455); details: mRNA level, 48 h; actives raise or lower the signal
Procedure, shortened: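 Gain- or loss-of-signal changes in CFLAR transcript were fitted bidirectionally relative to 0.5% DMSO. Cells (HepaRG, duplicate wells) were dosed for 48 h across eight half-log concentrations topping at 100 uM; quantitation by TaqMan qRT-PCR.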

[5] = read-out: Forkhead box O1 (FOXO1), FOXO1 (gene 2308); assay: LTEA_HepaRG_FOXO1: Life Technologies and Expression Analysis (LTEA) Assay for Forkhead box O1 (FOXO1) using HepaRG (AID 2283456); details: mRNA level, 48 h; actives raise or lower the signal
Procedure, shortened: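 Using one lot of HepaRG hepatic cells kept in 0.5% DMSO, the team applied test chemicals in duplicate, half-log dilutions from 100 uM, for 48 h. Expression, normalised to ACTB/GAPDH/POLR2A, was compared with vehicle in either direction.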

[6] = CEETOX_H295R_TESTO: CeeTox H295R High-throughput Steroidogenesis Assay for Testosterone (TESTO) (AID 2283457); details: actives raise or lower the signal;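 for AC50: cells exposed to chemicals for 48 h before medium collection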
Procedure, shortened: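 Testosterone synthesis is assessed in human adrenocortical H295R cells after 48 h of chemical exposure, using HPLC-MS/MS of extracted medium. Activity is fitted in both directions against DMSO control.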

[7] = read-out: growth arrest and DNA damage 45 (GADD45A), GADD45A (gene 1647); assay: LTEA_HepaRG_GADD45A: Life Technologies and Expression Analysis (LTEA) Assay for growth arrest and DNA damage 45 (GADD45A) using HepaRG (AID 2283458); details: mRNA level, 48 h; actives raise or lower the signal
Procedure, shortened: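 HepaRG, 48 h exposure, 8 conc. (top 100 uM, half-log steps), 0.5% DMSO vehicle, duplicates. Read-out: qRT-PCR mRNA level, housekeeping-normalized (ACTB/GAPDH/POLR2A). Curves fit bidirectionally vs DMSO baseline.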

[8] = read-out: Forkhead box O3 (FOXO3), FOXO3 (gene 2309); assay: LTEA_HepaRG_FOXO3: Life Technologies and Expression Analysis (LTEA) Assay for Forkhead box O3 (FOXO3) using HepaRG (AID 2283459); details: mRNA level, 48 h; actives raise or lower the signal
Procedure, shortened: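 Gene-expression endpoint: FOXO3 transcript level by qRT-PCR in HepaRG cultures treated 48 h with chemicals up to 100 uM (half-log, 0.5% DMSO vehicle).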

[9] = read-out: ABC Transporter (ABCB1), ABCB1 (gene 5243); assay: LTEA_HepaRG_ABCB1: Life Technologies and Expression Analysis (LTEA) Assay for ABC Transporter (ABCB1) using HepaRG (AID 2283460); details: mRNA level, 48 h; actives raise or lower the signal
Procedure, shortened: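 Human liver HepaRG line treated 48 h with up to 100 uM compound (eight half-log points, 0.5% DMSO); ABCB1 mRNA change fitted bidirectionally against DMSO controls.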

[10] = read-out: growth arrest and DNA damage 45 (GADD45B), GADD45B (gene 4616); assay: LTEA_HepaRG_GADD45B: Life Technologies and Expression Analysis (LTEA) Assay for growth arrest and DNA damage 45 (GADD45B) using HepaRG (AID 2283461); details: mRNA level, 48 h; actives raise or lower the signal
Procedure, shortened: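 Values are bidirectional concentration-response fits against 0.5% DMSO controls. Underlying data: qRT-PCR mRNA levels in human HepaRG liver cells treated 48 h in serum-free induction medium, eight concentrations topping at 100 uM.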

[11] = read-out: ABC Transporter (ABCC3), ABCC3 (gene 8714); assay: LTEA_HepaRG_ABCC3: Life Technologies and Expression Analysis (LTEA) Assay for ABC Transporter (ABCC3) using HepaRG (AID 2283462); details: mRNA level, 48 h; actives raise or lower the signal
Procedure, shortened: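 Differentiated HepaRG liver cells receive test chemicals at eight concentrations (max 100 uM) for 48 h. Expression of ABCC3 is quantified by qRT-PCR against ACTB, GAPDH and POLR2A, and activity is fitted in both directions against the DMSO control.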

[12] = read-out: ABC Transporter (ABCB11), ABCB11 (gene 8647); assay: LTEA_HepaRG_ABCB11: Life Technologies and Expression Analysis (LTEA) Assay for ABC Transporter (ABCB11) using HepaRG (AID 2283463); details: mRNA level, 48 h; actives raise or lower the signal
Procedure, shortened: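 Using HepaRG cultures held in 0.5% DMSO, chemicals were tested at half-log dilutions from 100 uM for 48 h. Induction or suppression of ABCB11 mRNA, normalized to ACTB, GAPDH and POLR2A, was fitted bidirectionally against vehicle.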

[13] = read-out: ABC Transporter (ABCC2), ABCC2 (gene 1244); assay: LTEA_HepaRG_ABCC2: Life Technologies and Expression Analysis (LTEA) Assay for ABC Transporter (ABCC2) using HepaRG (AID 2283464); details: mRNA level, 48 h; actives raise or lower the signal
Procedure, shortened: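 Gene expression of ABCC2 was determined by qRT-PCR in HepaRG cells exposed 48 h to chemicals (highest 100 uM, half-log dilutions). Activity was fitted in both directions relative to 0.5% DMSO vehicle.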

[14] = read-out: Broad substrate specificity ATP-binding cassette transporter ABCG2 (Homo sapiens) (UniProt Q9UNQ0); assay: LTEA_HepaRG_ABCG2: Life Technologies and Expression Analysis (LTEA) Assay for ABC Transporter (ABCG2) using HepaRG (AID 2283465); details: mRNA level, 48 h; actives raise or lower the signal
Procedure, shortened: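 Gene expression of ABCG2 in HepaRG liver cells is quantified by qRT-PCR following 48 h exposure across an eight-point series topping at 100 uM. Values come from bidirectional fitting relative to DMSO vehicle.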

[15] = read-out: ATP-citrate lyase (ACLY), ACLY (gene 47); assay: LTEA_HepaRG_ACLY: Life Technologies and Expression Analysis (LTEA) Assay for ATP-citrate lyase (ACLY) using HepaRG (AID 2283466); details: mRNA level, 48 h; actives raise or lower the signal
Procedure, shortened: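 ACLY expression changes in human HepaRG liver cells are quantified by qRT-PCR after 48 h exposure to test chemicals (maximum 100 uM, half-log steps). Values are fitted in both directions relative to 0.5% DMSO vehicle.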

[16] = read-out: Peroxisomal acyl-coenzyme A oxidase 1 (ACOX1) gene, ACOX1 (gene 51); assay: LTEA_HepaRG_ACOX1: Life Technologies and Expression Analysis (LTEA) Assay for Peroxisomal acyl-coenzyme A oxidase 1 (ACOX1) gene using HepaRG (AID 2283467); details: mRNA level, 48 h; actives raise or lower the signal
Procedure, shortened: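 Human HepaRG hepatic cultures, 48 h treatment with test chemicals up to 100 uM. ACOX1 expression read by qRT-PCR relative to 0.5% DMSO vehicle.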

[17] = read-out: Alkaline Phosphatase, Placental (ALPP) gene, ALPP (gene 250); assay: LTEA_HepaRG_ALPP: Life Technologies and Expression Analysis (LTEA) Assay for Alkaline Phosphatase, Placental (ALPP) gene using HepaRG (AID 2283468); details: mRNA level, 48 h; actives raise or lower the signal
Procedure, shortened: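 Expression of ALPP was quantified by qRT-PCR against three housekeeping genes in human HepaRG cultures treated for 48 h with an eight-point concentration series up to 100 uM. Activity in either direction was fitted relative to 0.5% DMSO.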

[18] = read-out: Bcl-2 (BAD) gene, BAD (gene 572); assay: LTEA_HepaRG_BAD: Life Technologies and Expression Analysis (LTEA) Assay for Bcl-2 (BAD) gene using HepaRG (AID 2283469); details: mRNA level, 48 h; actives raise or lower the signal
Procedure, shortened: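 Activity values reflect up- or down-regulation of BAD mRNA in human HepaRG hepatic cells treated 48 h in serum-free medium, with eight-point half-log dosing capped at 100 uM and 0.5% DMSO vehicle.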

[19] = read-out: Bcl-2 (BAX) gene, BAX (gene 581); assay: LTEA_HepaRG_BAX: Life Technologies and Expression Analysis (LTEA) Assay for Bcl-2 (BAX) gene using HepaRG (AID 2283470); details: mRNA level, 48 h; actives raise or lower the signal
Procedure, shortened: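 qRT-PCR read-out of BAX mRNA, normalized to three housekeeping genes, after 48 h chemical exposure of human HepaRG cells in serum-free induction medium; eight-point half-log series, top 100 uM, 0.5% DMSO vehicle; bidirectional fit versus DMSO.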

[20] = read-out: adenosine kinase (ADK) gene, ADK (gene 132); assay: LTEA_HepaRG_ADK: Life Technologies and Expression Analysis (LTEA) Assay for adenosine kinase (ADK) gene using HepaRG (AID 2283471); details: mRNA level, 48 h; actives raise or lower the signal
Procedure, shortened: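 HepaRG (human liver), 48 h chemical exposure, 8-pt half-log series, top 100 uM, 0.5% DMSO vehicle. Readout: ADK mRNA by qRT-PCR vs housekeeping genes; bidirectional curve fit relative to DMSO baseline.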

Measured: AC50

Broad substrate specificity ATP-binding cassette transporter ABCG2 (Homo sapiens), sequence (Q9UNQ0 whole entry, looked up): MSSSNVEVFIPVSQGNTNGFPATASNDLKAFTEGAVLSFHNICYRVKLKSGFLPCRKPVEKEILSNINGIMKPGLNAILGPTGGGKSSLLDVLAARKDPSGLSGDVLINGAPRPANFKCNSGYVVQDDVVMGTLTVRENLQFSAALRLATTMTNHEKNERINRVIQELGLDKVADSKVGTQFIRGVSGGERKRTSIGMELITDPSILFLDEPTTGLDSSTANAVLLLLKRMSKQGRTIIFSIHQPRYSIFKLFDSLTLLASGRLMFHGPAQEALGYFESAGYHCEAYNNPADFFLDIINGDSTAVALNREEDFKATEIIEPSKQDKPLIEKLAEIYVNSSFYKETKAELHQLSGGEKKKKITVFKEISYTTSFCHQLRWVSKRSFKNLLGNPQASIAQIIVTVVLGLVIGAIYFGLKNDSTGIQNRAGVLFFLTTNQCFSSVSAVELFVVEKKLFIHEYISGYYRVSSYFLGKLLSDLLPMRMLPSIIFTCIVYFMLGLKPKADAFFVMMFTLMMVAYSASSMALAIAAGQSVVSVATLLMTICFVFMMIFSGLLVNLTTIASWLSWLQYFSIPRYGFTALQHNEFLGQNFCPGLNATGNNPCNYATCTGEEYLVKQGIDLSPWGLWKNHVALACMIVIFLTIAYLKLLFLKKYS

Cc1c2ccccc2c(C)c2c1ccc1ccccc12
inactive: [6] | [9] | [13] | [15] | [18] | [20]
active: [1] 48.5 µM | [2] 34.2 µM | [3] 11.9 µM | [4] 40.9 µM | [5] 75 µM | [7] 61.9 µM | [8] 13 µM | [10] 50 µM | [11] 12.7 µM | [12] 30.6 µM | [14] 12.8 µM | [16] 27.7 µM | [17] 39.7 µM | [19] 63.1 µM

O=c1ccc2ccccc2o1
not listed: [6]
inactive: all other assays above

Cc1cn([C@H]2C[C@H](N=[N+]=[N-])[C@@H](CO)O2)c(=O)[nH]c1=O
not listed: [6]
inactive: all other assays above

O=c1c(-c2ccc(O)cc2)coc2cc(O)cc(O)c12
active: [6] 12.3 µM | [12] 9.92 µM
not listed: [10] | [15]
inactive: all other assays above

CN(C)C(=O)C1(N2CCCCC2)CCN(CC[C@@]2(c3ccc(Cl)c(Cl)c3)CN(C(=O)c3ccccc3)CCO2)CC1
active: [1] 17.2 µM | [2] 13.7 µM | [3] 24.7 µM | [4] 61.9 µM | [5] 47.2 µM | [9] 23.4 µM | [10] 29 µM | [11] 79.4 µM | [12] 26 µM | [13] 23.7 µM | [15] 47.2 µM | [16] 88.1 µM | [17] 14.9 µM | [19] 27.1 µM
inactive: [7] | [8] | [14] | [18] | [20]

CN(C[C@@H](CC[N+]12CCC(C3CCCCC3)(CC1)CC2)c1ccc(Cl)c(Cl)c1)C(=O)c1cc(C(F)(F)F)cc(C(F)(F)F)c1
inactive: [10] | [11] | [14] | [15] | [18] | [19] | [20]
active: [1] 17.5 µM | [2] 50 µM | [3] 14.9 µM | [4] 50 µM | [5] 35.9 µM | [7] 0.171 µM | [8] 30.6 µM | [9] 74.2 µM | [12] 14.5 µM | [13] 63.3 µM | [16] 63.5 µM | [17] 3.14 µM

O=C1c2ccccc2C(=O)N1CCc1noc(-c2ccc(CN3CCCCCC3)s2)n1
active: [3] 8.04 µM
not listed: [6]
inactive: all other assays above

Cc1cccc2ccccc12
not listed: [6]
inactive: all other assays above

COCC(C)OCC(C)OCC(C)O (stereo not drawn)
not listed: [6]
inactive: all other assays above

O=C(O)c1ccccc1C(=O)OCc1ccccc1
active: [3] 21.4 µM
not listed: [6]
inactive: all other assays above

NC(=O)c1nc(-c2cccc(-c3cc(F)ccc3OCC(F)(F)C(F)(F)F)c2)n[nH]1
active: [1] 50 µM | [3] 20.1 µM | [8] 50 µM | [11] 84 µM | [13] 89.8 µM | [14] 15.8 µM | [16] 81.4 µM | [17] 3.42 µM | [20] 92.8 µM
not listed: [10]
inactive: all other assays above

Clc1ccccc1C(c1ccccc1)(c1ccccc1)n1ccnc1
active: [1] 21 µM | [2] 96.5 µM | [3] 9.17 µM | [9] 15.8 µM | [11] 78.3 µM | [12] 28.6 µM | [14] 37.5 µM | [15] 8.91 µM | [16] 60 µM | [17] 9.09 µM | [18] 91.3 µM | [19] 12.3 µM | [20] 93 µM
inactive: [4] | [5] | [7] | [8] | [10] | [13]
